CtBP-E1A blk = qHTS Assay for Inhibitors of the CtBP/E1A Interaction; activity change, % (test concentration not listed); AlphaScreen GST-E1A/His-CtBP binding, 1536-well; hits give low values; 340,000 compounds, 0.49% hits; in the data active = activity change below about -65%; inconclusive = mostly about -30% to -63%
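In 5 uL wells, 23 nL compound meets equimolar GST-E1A and His-CtBP (5X stock 125 nM each) for 2 h, 37 °C. Beads (5X, 50 ug/mL) then 1 h, 37 °C, dark.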
G9a block = qHTS Assay for Inhibitors of Histone Lysine Methyltransferase G9a; Histone-lysine N-methyltransferase EHMT2 (Homo sapiens), Q96KQ7; G9a H3K9 monomethylation, AlphaScreen, 2 h; Potency, µM (top dose mostly 102 µM), actives largely listed as inhibitors; 350,000 compounds, 8.8% hits; AID 504332, 2011; also: nearly all actives have a fitted effect of over 75% in size
Target sequence (Q96KQ7 913-1193 limits assumed): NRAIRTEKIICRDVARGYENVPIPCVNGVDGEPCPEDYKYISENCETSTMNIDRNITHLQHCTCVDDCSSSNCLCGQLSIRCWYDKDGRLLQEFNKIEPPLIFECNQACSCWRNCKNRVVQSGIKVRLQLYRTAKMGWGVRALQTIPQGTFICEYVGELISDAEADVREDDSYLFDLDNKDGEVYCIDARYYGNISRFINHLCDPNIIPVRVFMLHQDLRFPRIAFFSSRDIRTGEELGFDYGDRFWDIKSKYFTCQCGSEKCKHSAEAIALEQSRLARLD
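Compounds were preincubated with 20 nM G9a for 15 min, after which biotinylated H3K9 peptide (500 nM) and SAM (20 uM) started a 2 h room-temperature reaction. Monomethylated product was quantified by antibody-based AlphaScreen chemiluminescence.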
BAZ2B block = qHTS Assay for Inhibitors of BAZ2B; Bromodomain adjacent to zinc finger domain protein 2B (Homo sapiens), Q9UIF8; AlphaScreen BAZ2B-H3K14Ac peptide displacement; Potency, µM (series often up to 114 µM), most hits filed as inhibitors; 360,000 compounds, 4.4% hits; AID 504333, 2011; also: nearly all actives have a fitted effect of over 60% in size
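Complex of BAZ2B and biotin-H3K14Ac (50 nM apiece) forms over 30 min at RT, then faces library compounds up to 110 uM for another 30 min; AlphaScreen beads added, 20 min dark incubation, luminescence read.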
HP1b binding inh = HTS for Inhibitors of HP1-beta Chromodomain Interactions with Methylated Histone Tails; Chromobox protein homolog 1 (Homo sapiens), P83916; AlphaScreen HP1-beta / biotin-H3K9me3 peptide binding; Potency, µM (doses to about 114 µM), hits mostly inhibitors; 390,000 compounds, 0.56% hits; AID 540317, 2011; also: nearly all actives have a fitted effect of over 70% in size
Target sequence (P83916 whole entry, looked up): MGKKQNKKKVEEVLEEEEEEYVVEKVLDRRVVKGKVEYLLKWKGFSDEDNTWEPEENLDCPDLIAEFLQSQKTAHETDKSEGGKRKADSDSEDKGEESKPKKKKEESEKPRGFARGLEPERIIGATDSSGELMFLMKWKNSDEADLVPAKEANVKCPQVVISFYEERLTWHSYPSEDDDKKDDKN
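HP1-beta protein (50 nM final) preincubated 30 min at room temperature with biotinylated H3(1-18)K9me3 peptide (50 nM) in PBS pH 7.4, 0.01% Tween-20, then compound added for 30 min. AlphaScreen streptavidin donor/nickel chelate acceptor beads (10 ug/mL final), 30 min dark, luminescence read.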
JMJD2A Tudor inh = qHTS Assay for Inhibitors of JMJD2A-Tudor Domain; 390,000 compounds, 4.4% hits; Potency, µM (series often up to 114 µM), usual class: inhibitors; AlphaScreen JMJD2A-Tudor / H3K4me3 peptide binding; Lysine-specific demethylase 4A (Homo sapiens), O75164; also: nearly all actives have a fitted effect of over 50% in size
Six1-Eya2 inh = qHTS Assay for Inhibitors of the Six1/Eya2 Interaction; AlphaScreen GST-Six1/His-Eya2 binding, biochemical; hits give low values; activity change, % (test concentration not listed); 360,000 compounds, 0.56% hits; AID 651725, 2012; in the data active = activity change below about -65%; inconclusive = mostly about -30% to -63%
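GST-Six1 + His-Eya2 (5X stock: 250/500 nM); Tris pH 8.0, 300 mM NaCl, 0.05% BSA, 0.02% Tween 20; GSH donor/Ni acceptor beads; 1 h 37 °C dark; AlphaScreen readout.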
Hits are given with their value; i = inactive; ? = inconclusive; nt = no result given; ! = repeats disagree; [ ] = another dose, or the depositor's remark. Rows were chosen to be rich in hits. Some 10% of all compounds tested hit in one or more screens of this group. Unless noted, calls follow the shape of the dose curve; as a rule, active = well fitted inhibition curve with a large enough effect; inconclusive = small, poorly fitted or top-dose-only effect; inactive = no such curve, though single readings can be large or run the other way.

SMILES	CtBP-E1A blk	G9a block	BAZ2B block	HP1b binding inh	JMJD2A Tudor inh	Six1-Eya2 inh
O=[N+]([O-])c1ccc(N2CCCCC2)cc1NCCOc1ccccc1	i	?	?	?	i	i
O=C(COc1ccc([N+](=O)[O-])cc1)Nc1cccc2cccnc12	nt	i	i	i	i	nt
CCOC(=O)Nc1c(C(=O)OC)[nH]c2cc(OC)ccc12	i	i	i	i	i	i
Cc1cc(C)n2cc(CSCc3ccco3)nc2n1	i	i	i	i	i	i
Cc1cccc(NC(=O)CSCC(=O)Nc2cccc(S(=O)(=O)N3CCCCCC3)c2)c1	i	35µM	i	i	i	i
Cc1[nH]n(C(N)=S)c(=O)c1N=Nc1cccc(Cl)c1	i	40µM	i	i	i	i
CC1CCN(C(=O)/C(=C\c2ccco2)NC(=O)c2ccccc2)CC1	i	50µM	i	i	i	i
COCCN1C(=O)c2[nH]nc(-c3c(C)cc(C)cc3O)c2C1c1cccc(O)c1 (stereo not given)	nt	i	i	i	i	nt
CCOc1ccc(NS(=O)(=O)c2c(C(=O)N3CCCCCC3)c(C)n(C)c2C)cc1	i	i	i	i	i	i
Cc1ccc(Cl)cc1NC(=O)CN1C(=O)C(C)(C)c2cc(S(=O)(=O)N3CCCCC3)ccc21	nt	i	i	i	i	nt
COc1ccc2c(/C=N/Nc3ccc(C(=O)O)cc3)c[nH]c2c1	i	?	?	i	?	i
O=C(Nc1ccc(Cl)c(Cl)c1)c1cccc(S(=O)(=O)NCc2cccnc2)c1	i	i	i	i	i	?
CN1C(=O)C(C)(C)c2cc(S(=O)(=O)NCC3CCC(C(=O)NC4CCCCC4)CC3)ccc21 (stereo not given)	i	i	i	i	i	i
CC1Cc2cc(/C(O)=C3/C(=O)C(=O)N(CCCn4ccnc4)C3c3ccncc3)ccc2O1 (stereo not given)	i	nt	?	i	i	i
Nc1nnc(Cc2c[nH]c3ccccc23)s1	i	44.7µM	i	i	i	i
CCOc1cc2[nH]c(=S)n(Cc3ccc(C(=O)NCCCN4CCOCC4)cc3)c(=O)c2cc1OCC	i	25µM	i	i	i	i
O=C(Cc1ccsc1)N1CCc2c([nH]c3ccccc23)C1c1ccccn1 (stereo not given)	i	50.1µM	i	i	?	i
COc1cc(/C=N/NC(=O)c2ccc3c(c2)OCCO3)cc(Br)c1O	i	i	i	i	i	i
CCOC(=O)c1c(C)[nH]c(C)c1C(=O)COC(=O)/C=C/c1ccco1	i	?	?	i	i	i
Cc1cc(C)cc(C(=O)NC(=S)Nc2ccc3c(c2)OCCO3)c1	i	25.1µM	?	?	?	?
O=C(Nc1nc2ccccc2c(=O)s1)c1ccco1	nt	71µM	i	i	i	i
Cc1ccc(S(=O)(=O)SCCCSS(=O)(=O)c2ccc(C)cc2)cc1	i	nt	nt	7.08µM	2.82µM	i
COc1ccc(-n2c(=O)c3ccc(C(=O)NCc4ccc(C)cc4)cc3n(CC(=O)Nc3cccc(F)c3)c2=O)cc1	nt	i	nt	i	i	nt
COc1cc(NC(=O)CSc2nc(C)c(C)c(C)n2)c(C)cc1[N+](=O)[O-]	i	50µM	i	i	i	i
CN(C)c1cccc(CNC(=O)c2csc([C@H]3C[C@H](O)[C@@H](CO)O3)n2)c1	i	nt	nt	nt	nt	i
SMILES	CtBP-E1A blk	G9a block	BAZ2B block	HP1b binding inh	JMJD2A Tudor inh	Six1-Eya2 inh
COc1cccc(NC(=O)CN(C)C(=O)CCC(=O)c2cc(C)sc2C)c1	-77	i	i	i	i	i
CCN(CC)CCNC(=O)CCn1c(=S)[nH]c2cc3c(cc2c1=O)OCO3	i	i[12.7 µM]	i	i	50µM	i
Cc1ccc(N2C(=O)C3C4C=CC(CC4)C3C2=O)c([N+](=O)[O-])c1 (stereo not given)	i	?	i	i	i	i
CCOC(=O)CC(=O)Nc1ccccc1C(=O)O	i	?	i	i	i	i
Cc1cccc(C(C)(C)C)c1OCCOCCN1CCCC1	i	?	i	i	2.2µM	i
CS(=O)(=O)Nc1ccc(C2=NN(C(=O)c3ccco3)C(c3ccco3)C2)cc1 (stereo not given)	i	nt	?	i	i	i
c1ccc(Cc2nn3c(COc4ccccc4)nnc3s2)cc1	i	5µM	i	?	?	i
CC(C)(C)Cc1nnc(NC(=O)CSc2ccccc2)s1	i	4.5µM	?	?	56µM	i
COc1cccc(/C=N/NC(=O)CNC(=O)c2cccnc2)c1O	-87	i	i	i	i	-71
CCOc1ccccc1C(=O)N/N=C/c1cccc2cccnc12	?	i[0.501 µM]	45µM	i	?	?
Cc1oc(-c2cccc(Cl)c2)nc1CN1CCCC(C(=O)N2CCN(c3ccc(F)cc3)CC2)C1 (stereo not given)	nt	17.8µM	10µM	?	39.8µM	nt
CCCc1c(C(=O)N/N=C/c2ccccc2C(F)(F)F)nnn1-c1nonc1N	i	i	i	i	i	i
COC(=O)C1=C(C)NC(=S)NC1c1ccc(-c2ccccc2C(=O)OC)o1 (stereo not given)	i	8.91µM	i	i	i	i
C[C@@](Cc1ccccc1)(C(=O)O)N1C(=O)c2ccc(C(=O)O)cc2C1=O	nt	i[12.7 µM]	i	nt	?	nt
O=[N+]([O-])c1ccc(S(=O)(=O)c2ccccc2)nc1	nt	40µM	i	i	i	i
COc1ccc(N=C2S/C(=C\c3ccc(Cl)c([N+](=O)[O-])c3)C(=O)N2CCN(C)C)cc1	nt	?	16µM	16µM	35µM	i
CC(C)(NC(=O)c1ccccc1)c1nc2ccccc2s1	i	i[2.33 µM]	i	?	79µM	i
CN(C)c1ccc(-c2cncnc2Nc2ccccc2)cc1	nt	i[0.501 µM]	nt	nt	nt	nt
Cc1cccc(N2CCN(S(=O)(=O)c3cc(C(=O)Nc4ccccc4Cl)ccc3F)CC2)c1C	nt	i	i	i	i	nt
Cc1oc(-c2cccc(Cl)c2)nc1CS(=O)(=O)CC(=O)NC1CC1	i	50µM	i	i	i	i
CC(=O)Nc1ccc(S(=O)(=O)N(C)CC(=O)Nc2nc3ccccc3[nH]2)cc1	i	i	i	i	?	i
CCC(C)Sc1nc(O)cc(=O)[nH]1 (stereo not given)	i	i	i	i	i	i

Screens from PubChem.
